Test results as given in PubChem BioAssay AID588342 (National Center for Advancing Translational Sciences (NCATS), 2011).
About 25,000 (6.9%) of roughly 360,000 compounds were called active. Another 9% or so got no clear call; they are omitted. The full list was thinned out, with actives kept by preference. Values without a mark were called inactive. Calls come from the whole dose curve; as a rule, active = well fitted inhibition curve with a large enough effect; inconclusive = small, poorly fitted or top-dose-only effect; inactive = flat fitted curve, though single readings scatter.

target: Luciferin 4-monooxygenase (Photinus pyralis) (UniProt P08659); assay: qHTS profiling assay for firefly luciferase inhibitor/activator using purifed enzyme and Km concentrations of substrates (counterscreen for miR-21 project); conditions: purified FLuc, luminescence inhibition; series mostly up to 57.5 µM; activity change, negative = inhibition: at the top concentration; note: nearly all actives have a fitted effect of over 55% in size;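 for activity change, negative = inhibition: plate controls were vehicle for no effect and reference inhibitor for full effect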
Sequence (P08659 whole entry, looked up): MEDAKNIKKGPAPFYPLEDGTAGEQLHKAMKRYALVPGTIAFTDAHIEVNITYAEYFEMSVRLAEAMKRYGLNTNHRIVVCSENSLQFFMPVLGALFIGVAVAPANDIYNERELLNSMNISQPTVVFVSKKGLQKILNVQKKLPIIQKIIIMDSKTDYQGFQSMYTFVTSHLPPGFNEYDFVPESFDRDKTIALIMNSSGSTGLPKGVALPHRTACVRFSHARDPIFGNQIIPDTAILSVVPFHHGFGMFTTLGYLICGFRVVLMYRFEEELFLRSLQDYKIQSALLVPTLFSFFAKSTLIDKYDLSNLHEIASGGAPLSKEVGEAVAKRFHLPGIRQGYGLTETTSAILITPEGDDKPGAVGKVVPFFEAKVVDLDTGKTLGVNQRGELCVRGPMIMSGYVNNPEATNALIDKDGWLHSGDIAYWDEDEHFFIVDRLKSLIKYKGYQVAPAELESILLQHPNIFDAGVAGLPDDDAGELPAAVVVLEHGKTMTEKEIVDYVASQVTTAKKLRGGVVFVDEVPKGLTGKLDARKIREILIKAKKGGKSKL
Procedure, shortened: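 Purified P. pyralis luciferase (10nM final) with 10uM D-luciferin and 10uM ATP (Km levels) in 50mM Tris acetate pH 7.5, 10mM Mg acetate, 0.01% Tween-20, 0.05% BSA; qHTS 6-point titration, ~60 µM downward; luminescence read.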
Potency is the fitted concentration of half-maximal effect.

| Compound | activity change, negative = inhibition [%] | Potency |
| --- | --- | --- |
| Cc1ccc(Cn2ccc(NC(=O)C3C4CCC(C4)C3C(=O)O)n2)cc1 (stereo not given) | -2.09 |  |
| Cc1ccc(S(=O)(=O)N2CCC(C(=O)OCC(=O)N3CC(=O)Nc4ccccc43)CC2)cc1 | 0.335 |  |
| COc1ccc(NC(=O)CSc2nnc(-c3nnn(-c4ccc(F)cc4)c3C)o2)cc1 | -16.8 |  |
| NS(=O)(=O)c1ccc(CCNS(=O)(=O)c2cccc3cccnc23)cc1 | 0.297 |  |
| Cc1nc(/N=C(\N)NC(=O)NC2CCCCC2)nc2ccccc12 |  | 16.9 µM (active) |
| Cc1c(NS(=O)(=O)c2cc(C(=O)NCCc3ccc(F)cc3)cc(Cl)c2Cl)c(=O)n(-c2ccccc2)n1C | 0.627 |  |
| Cc1ccc(-c2nc(CS(=O)(=O)CC(=O)NCc3ccccc3Cl)c(C)o2)cc1 | 2.41 |  |
| CC1=NNC(=O)C1CCC(=O)N/N=C\c1cccc(Cl)c1 (stereo not given) | 5.5 |  |
| O=C(NCc1ccncc1)NC12CC3CC(CC(C3)C1)C2 | 7.76 |  |
| COc1ccc(Nc2ncc(F)c(N3CCOCC3)n2)cc1 |  | 2.39 µM (active) |
| COc1cc(OC)cc(C(=O)Nc2nnc(SCC(=O)NCC3CCCO3)s2)c1 (stereo not given) |  | 15.1 µM (active) |
| COC(=O)c1ccc(NC(=O)C(C)N2C(=O)c3ccccc3C2=O)cc1 (stereo not given) | -2.02 |  |
| CCOc1ccccc1NC(=O)Cn1c(=O)n(Cc2ccco2)c(=O)c2sc3ccccc3c21 | 2.58 |  |
| COc1ccccc1NC(=O)c1cc(Cl)nc2ccccc12 | -8.53 |  |
| O=C1/C(=C/c2cccs2)SC(=S)N1C1CCS(=O)(=O)C1 (stereo not given) | -10.5 |  |
| COc1ccc(NC(=O)C2CCC(CNS(=O)(=O)c3csc(C(N)=O)c3)CC2)cc1OC (stereo not given) | -0.339 |  |
| COc1ccc(C(F)(F)F)cc1NC(=O)c1sc2nc(-c3cccs3)ccc2c1N | -1.38 |  |
| CC(=O)Cn1cnc2c(cnn2-c2ccccc2)c1=O | -18.6 |  |
| Cc1ccc2oc3c(c(=O)c2c1)C(c1ccc([N+](=O)[O-])cc1)N(CCCN1CCOCC1)C3=O (stereo not given) | -5.94 |  |
| CCN(CC)CCN1C(=O)C(=O)/C(=C(/O)c2cnn(-c3ccccc3)c2C)C1c1cccs1 (stereo not given) |  | 21.3 µM (active) |
| CCOc1ccc(C(C)NC(=O)CN2C(=O)NC3(CCCCC3)C2=O)cc1OCC (stereo not given) | -1.45 |  |
| Nc1ccc(-c2nnc(-c3ccccc3)o2)cc1 |  | 19 µM (active) |
| Cc1ccc(S(=O)(=O)CC(=O)Nc2nnc(C)s2)cc1 | 0.491 |  |
| COc1ccccc1CNc1nccn(-c2ccc(F)cc2)c1=O | -2.26 |  |

| Compound | activity change, negative = inhibition [%] | Potency |
| --- | --- | --- |
| COc1ccccc1N1CCN(C(CNC(=O)C(=O)NCc2ccc(C)cc2)c2cccnc2)CC1 (stereo not given) | -12.7 |  |
| CC(=O)Nc1ccc(S(=O)(=O)N2CCN(c3ccc([N+](=O)[O-])c(NCCN4CCOCC4)c3)CC2)cc1 | 2.44 |  |
| COc1ccc(/C=C2\SC(=O)N(CCC(=O)NC3CCS(=O)(=O)C3)C2=O)cc1 (stereo not given) |  | 10.7 µM (active) |
| Cc1noc(NS(=O)(=O)c2ccc(NC(=O)c3oc4ccc(F)cc4c3C)cc2)c1C |  | 15.1 µM (active) |
| O=C(COC(=O)c1ccc2ncsc2c1)Nc1ccc(Cl)cc1 | -0.692 |  |
| CC(C)[C@H](NC(=O)N1CCn2c1nc1ccccc12)C(=O)NCCc1ccccc1 | 0.834 |  |
| COc1ccc(NC(=O)CSc2nc3ccccc3c(=O)n2C)cc1 | -0.538 |  |
| COc1ccc(-c2noc(CCCC(=O)NC3CCCC3)n2)cc1OC | 1.08 |  |
| CC(=O)Oc1ccc(N(C(C)=O)S(=O)(=O)c2ccc3ccccc3c2)cc1Br | -10.9 |  |
| Cn1cc(CCC(=O)NCc2ccc3c(c2)OCO3)c2ccccc21 | -3.15 |  |
| Cc1cc(C)cc(OCC(=O)Nc2c(C(=O)c3ccccc3)oc3ccccc23)c1 | 2.57 |  |
| CCCCc1ccc(NC(=S)NCCCN2CCOCC2)cc1 | -1.41 |  |
| C[C@H](NC(=O)c1ccccc1Cl)C(=O)OCC(=O)N1CCN(c2ccccc2)CC1 | 1.68 |  |
| O=C(NN=C1CCC(=NNC(=O)c2cccnc2)CC1)c1cccnc1 | 2.4 |  |
| COc1ccc(OCc2cccc(C(=O)N3CCCC3)c2)cc1 |  | 8.49 µM (active) |
| COC(=O)c1cc(NC(=O)c2cnc(SC)nc2-c2ccccc2)cc(C(=O)OC)c1 | 0.653 |  |
| Cc1ccc(Cn2c(=O)n(CCCC(=O)NCc3ccccc3Cl)c(=O)c3ccccc32)cc1 | 3.41 |  |
| CCc1nnc(SCc2c(F)cccc2Cl)c2cc3sccc3n12 | -0.0505 |  |
| COC(=O)c1scc(-c2ccc(C)cc2)c1S(=O)(=O)Nc1cc(Cl)c(OC)cc1OC | -2.24 |  |
| COc1ccc(CCNC(=O)C(=O)NCC(c2ccco2)S(=O)(=O)c2cccs2)cc1OC (stereo not given) | 6.4 |  |
| CCOC(=O)C1(CCOC)CCN(Cc2cc3ccccc3s2)CC1 | -3.36 |  |
| CC(C)CC(=O)N1CCN(Cc2ccccc2Br)CC1 | 1.19 |  |
| Cc1c(-c2nsc(NC(=O)c3cccc(Cl)c3)n2)nnn1-c1ccccc1C(F)(F)F |  | 12 µM (active) |
| Cc1ccc(S(=O)(=O)NCCC(=O)NNC(=O)C2COc3ccccc3O2)cc1 (stereo not given) | 0.339 |  |

| Compound | activity change, negative = inhibition [%] | Potency |
| --- | --- | --- |
| NS(=O)(=O)c1ccc(Nc2nc(-c3ccccc3)cs2)cc1 |  | 21.3 µM (active) |
| Cc1ccc(NC(=O)CN(C)C(=O)c2ccc(Br)o2)cc1 | 0.27 |  |
| O=C(NCCc1ccccc1)C(=O)NCC(c1ccco1)S(=O)(=O)c1ccccc1 (stereo not given) | 4.63 |  |
| COc1ccc(C(=O)Nc2nonc2-c2ccc(OC)c(OC)c2)cc1Cl | -5.4 |  |
| CCCc1cc(=O)oc2cc(OCC(=O)Nc3ccc(CN4CCOCC4)cc3)c(Cl)cc12 | 0.442 |  |
| C[C@H](NC(=O)c1[nH]cnc1C(=O)Nc1nccs1)c1ccccc1 | -2.61 |  |
| O=C(Nc1ccc(-c2csc(Nc3cccc(C(F)(F)F)c3)n2)cc1)c1cccc(C(F)(F)F)c1 | 1.5 |  |
| FC(F)(F)C1CCCN(c2nsc3ccccc23)C1 (stereo not given) |  | 9.53 µM (active) |
| COc1ccc(-n2c(=O)c3ccccc3n(Cc3ccccc3Cl)c2=O)cc1 | -3.28 |  |
| COc1ccc(/C=N/N(C)C2=NS(=O)(=O)c3ccccc32)cc1OC | -2.58 |  |
| COc1ccc(CN(C)C(=O)CC(c2ccccc2)c2ccccc2)cc1 | 0.703 |  |
| Cc1ccc(S(=O)(=O)N(Cc2nc(-c3ccc(Cl)cc3)no2)C2CCCCC2)cc1 | 1.23 |  |
| Cc1ccc(C)c(N2CCN(C(=O)CN3C(=O)COc4ccc(S(=O)(=O)N5CCCCCC5)cc43)CC2)c1 | -11.7 |  |
| Cc1cccc(OCCNC(=O)CSc2ccc(C(F)(F)F)cc2[N+](=O)[O-])c1 | 4.07 |  |
| COc1c(Cl)cc(C(=O)N(Cc2ccccc2F)C2CCS(=O)(=O)C2)cc1Cl (stereo not given) | -0.344 |  |
| Cc1ccc2nc(-c3ccccc3)cc(C(=O)O)c2c1 |  | 12 µM (active) |
| Cc1cc(C)c2oc(C(=O)Nc3ccc(S(=O)(=O)N4CCCCCC4)cc3)cc(=O)c2c1 | -2.56 |  |
| Cc1ccc(N2C(=O)C3N=NN(CC(=O)N4N=C(c5cccc6ccccc56)CC4c4ccccc4)C3C2=O)cc1 (stereo not given) | -0.523 |  |
| COc1cccc(CNC(=O)CCC(=O)N2CC3CCCN3c3ccccc32)c1 (stereo not given) | -10.7 |  |
| O=C(Nc1ccncc1)c1ccc([N+](=O)[O-])cc1Cl | -8.87 |  |
| COc1ccc2c(c1)CCc1c(C(=O)N3CCCC3)noc1-2 |  | 12 µM (active) |
| O=C(NC(=S)Nc1cccc(-c2ccc(CO)o2)c1)c1cccs1 |  | 19 µM (active) |
